In all, about 65,000 compounds went through this assay and about 2,100 (3.2%) showed an effect of 50% or more. The median lay at about -52%. What follows is part of a selection rich in strong results, with near analogues and random picks from the rest.
Each compound was assayed on Plasmodium falciparum (assay: Screen against P. falciparum Asexual Blood Stage (ABS), at 5uM). Conditions: tested at 5 uM.
Assay type: functional, Dd2

Structure (SMILES) | INHIBITION
CCN(CC)Cc1ccc(C(=O)NC2CCc3cc(Br)ccc32)o1 (stereo not drawn) | 47.7%
COCC1CC2(CCN(CC3CC3)CC2)CN1Cc1csc(C)n1 (stereo not drawn) | 53.4%
Cc1cc(C)c(CNC(=O)NCC2CCCO2)c(=O)[nH]1 (stereo not drawn) | -64.8%
CC(C)CN1C(=O)C2(CCN(Cc3nccs3)C2)c2ccccc21 (stereo not drawn) | -54.5%
COc1ccc(C(=O)CCC(=O)NCc2c(C)noc2C)cc1F | -164%
Cn1cc(CCCN2CCCC(c3cc(C(F)(F)F)[nH]n3)C2)cn1 (stereo not drawn) | 33.1%
Cc1n[nH]c(NC(=O)c2ccc(COCC(F)(F)F)cc2)c1C | -94.3%
Cc1cc(-c2cnc(N3CCN(C)CC3)nc2-c2ccc(C)s2)on1 | -24%
COc1cc(F)c(S(=O)(=O)N2CCN(C)Cc3ccccc32)cc1OC | 13.8%
Cc1ccc(N2CCc3ncnc(C4CC4)c3CC2)nn1 | -150%
Cc1cc(C)nc(NCCC(=O)Nc2ccc(Cn3cncn3)cc2)n1 | -92%
CC(c1nc(C2CC2)no1)N1CCc2c(ncn2C)C1 (stereo not drawn) | -90.5%
CN(Cc1noc(C(C)(C)C)n1)Cc1ccccc1N1CCCC1 | 16.2%
O=C1NC(c2ccccc2)=N[C@@]12CC[C@@H]1CN(Cc3ccoc3)C[C@@H]12 | 59.6%
Cc1nc(SC2CCN(c3sccc3C#N)C2=O)oc1C (stereo not drawn) | -137%
Cc1nc(O)cc(C2CCN(Cc3cccc(F)c3F)C2)n1 (stereo not drawn) | -81.4%
NCCc1nc(N(Cc2nccs2)C2CC2)c2ccccc2n1 | -53.9%
CN1C[C@H](c2ccccc2)[C@H]2CN(C(=O)Cc3cccc(O)c3)CC[C@H]21 | 48.1%
Cc1cc(C)c2cc(CNCc3ccc(C)o3)c3nn(C)c(=O)n3c2c1 | 63.9%
CC(=O)c1c(C)nn(CC(=O)N2CCCC2c2ccc(C(N)=O)s2)c1C (stereo not drawn) | -149%
CCCc1ncc(C(=O)N2CCOc3ncccc32)s1 | -13.4%
CCCNCc1cc2c(C)cc(C)cc2n2c(=O)n(C)nc12 | -36.8%
COCCN1CCC2(CC1)COc1ccccc1S(=O)(=O)N(C)C2 | -7.6%
Cc1ccc2c(c1)C(NCc1ncnn1C)CC2 (stereo not drawn) | -64.9%
N#CC1CCCN(c2ncnc3c2CCN(Cc2ccccc2)CC3)C1 (stereo not drawn) | -71.7%
O=C(C1CCOCC1)N1CCO[C@H]2[C@H](Oc3ccccn3)CC[C@@H]21 | -53.1%
Cc1ccsc1CN(c1nc(CCN)nc2ccccc12)C1CC1 | 51.4%
CCCn1ncc(CN2C[C@@H]3CCCN3C[C@H]2Cc2ccccc2)c1C | 57.8%
